Screening data deposited in PubChem BioAssay by National Center for Advancing Translational Sciences (NCATS).
Sampled rows, rich in hits. Any-hit rate of the full collection: about 7.6%.
SW480 rerep: A quantitative high throughput screen for small molecules that induce DNA re-replication in SW480 colon adenocarcinoma cells; Potency, µM (top dose mostly 46.1 µM), inactives show top-dose re-replication activation, actives largely listed as activators; 340,000 tested, 1.8% active; SW480 DNA re-replication, Hoechst DNA content imaging, 48 h; also: potency is read from the fitted curve at half-maximal effect; % of control where 0% means no effect; nearly all actives have a fitted effect of over 55% in size
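DNA re-replication was detected as more nuclei of elevated Hoechst intensity after 48 hr exposure to compound (23 nL pinned per well of 250 cells).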
KB-V1 MDR tox: qHTS assay for MDR1-selective chemotherapeutics: Primary screen using the drug-selected MDR subline cells KB-V1; 400,000 tested, 3.4% active; AID 1347076, 2019; Potency, µM (doses to about 46.1 µM), actives largely listed as cytotoxic; KB-V1 MDR cells viability, CellTiter-Glo, 72 h; also: potency is read from the fitted curve at half-maximal effect; % is scaled to controls: 0 for no effect and ±100 for the full control effect; nearly all actives have a fitted effect of over 60% in size
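Cytotoxicity via CellTiter-Glo luminescence after 72 h compound exposure at 37 degrees C. Cells: drug-selected KB-V1 line, DMEM phenol-red free plus 10% FBS. Compounds tested at multiple concentrations; normalized data fitted to concentration-effect curves.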
MCF10A rereplic: A quantitative high throughput screen for small molecules that induce DNA re-replication in MCF 10a normal breast cells; MCF 10A DNA re-replication, Hoechst nuclear intensity, 48 h; Potency, µM (titrated, usually from 46.1 µM), for the others: top-dose activity, positive = re-replication, most hits filed as activators; 350,000 tested, 2.9% active; also: potency is read from the fitted curve at half-maximal effect; % of control where 0% means no effect; nearly all actives have a fitted effect of over 50% in size
KB-3-1 tox: qHTS assay for MDR1-selective chemotherapeutics: Primary screen using the parental adenocarcinoma cell KB-3-1 | KB-3-1 viability, CellTiter-Glo ATP luminescence, 72 h | Potency, µM (titrated, usually from 46.1 µM), most hits filed as cytotoxic | 400,000 tested, 1.4% active; also: potency is read from the fitted curve at half-maximal effect; % is scaled to controls: 0 for no effect and ±100 for the full control effect; nearly all actives have a fitted effect of over 60% in size
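Here the drug-naive KB-3-1 line serves as comparator for MDR sub-line selectivity; cells received compound titrations, 72 h at 37 °C, then CellTiter-Glo readout.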
KCNH2 WT inh: qHTS for Inhibitors of KCHN2 3.1: Wildtype qHTS; activity change, % at 1.84 µM; 340,000 tested, 0.37% active; U2OS, BacMam KCNH2, thallium flux FluxOr; hits give low values;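 active = maximum activity change below -70%; inconclusive = maximum activity change between -70% and -50%; inactive = maximum activity change above -50%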; also: % is scaled to controls: 0 for no effect and ±100 for the full control effect
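U2OS cells transduced with wild-type KCNH2 virus are loaded with FluxOr dye for 45 min, and thallium flux is measured in kinetic reads before and after stimulation buffer. Rate constants are normalized to DMSO controls.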
KCNH2 3.1 block: qHTS for Inhibitors of KCHN2 3.1: Mutant qHTS; Potassium voltage-gated channel subfamily H member 2, brain isoform KCNH2 3.1 (human); U2OS KCNH2 3.1, thallium flux FluxOr; hits give low values; activity change, % (tested at about 1.8 µM); 340,000 tested, 0.95% active; AID 720553, 2013;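 active = maximum activity change below -70%; inconclusive = maximum activity change from -70% to -50%; inactive = maximum activity change above -50%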;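 also: thallium influx rate constant from kinetic fluorescence after stimulation buffer; % is scaled to controls: 0 for no effect and ±100 for the full control effect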
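We transduce U2OS cells with the mutant 3.1 virus, culture them overnight, load FluxOr with Red40 quencher for 45 min, then add stimulation buffer and read kinetically for 2 min to derive a normalized rate constant.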
* marks the source's active call; other numbers are inactive results; i = inactive; ? = inconclusive; nt = not tested or not shown; [ ] = another dose, or the depositor's remark. Unless noted, calls follow the shape of the dose curve; as a rule, active = well fitted curve in the direction sought with a large enough effect; inconclusive = small, poorly fitted or top-dose-only effect, or another doubt; inactive = no such curve, though single readings can be large; an effect the other way counts as inactive or inconclusive.

SMILES	SW480 rerep	KB-V1 MDR tox	MCF10A rereplic	KB-3-1 tox	KCNH2 WT inh	KCNH2 3.1 block
CCOc1ccc(NC(=O)c2nc(S(=O)(=O)Cc3ccccc3)ncc2Cl)cc1	nt	i	nt	?	nt	nt
COc1cc(OC)cc(-c2nc3ccccc3c(=O)n2OC(=O)c2ccccc2C)c1	0%	?	16µM*	i	2	3
CCCOc1ccc(C(=O)N(Cc2ccccc2Cl)C2CCS(=O)(=O)C2)cc1 (configuration not stated)	nt	i	nt	i	nt	nt
COc1ccc(NC(=O)c2cc3n(n2)C(C(F)(F)F)CC(c2ccc4c(c2)OCO4)N3)cc1OC (configuration not stated)	?	16µM*	2%	i	-14	-15
O=C(NCCCN1CCCC1)c1cc(Sc2ccc(F)cc2)nc2ccccc12	?	?	?	i	42	-78*
Cc1c(C(=O)Nc2ccc(C(=O)Nc3ccccc3)cc2)cccc1[N+](=O)[O-]	-7%	?	17%	i	-5	?
CC(=O)Nc1ccc(NC(=O)C2Cc3c(-c4cccc(C(C)=O)c4)ccnc3O2)cc1 (configuration not stated)	nt	i	nt	i	nt	nt
CCOc1ccc(/C=N/Nc2nc(C)cs2)c(O)c1	?	i	?	?	1	-10
O=C(OCC1CCCO1)c1ccc2c(c1)N(Cc1ccccc1F)C(=O)c1ccccc1S2(=O)=O (configuration not stated)	nt	i	nt	i	nt	nt
COc1ccc(-c2ccc(C(=O)NCc3ccc(N4CCN(C)CC4)cc3)c3occc23)c(C)c1	nt	i	nt	?	nt	nt
CCc1ccc(-c2cc(C)no2)cc1S(=O)(=O)NCc1ccc(OC)cc1	nt	3.7µM*	nt	3.3µM*	nt	nt
CCCCN(C)CCNC(=O)c1cn(C)c(=O)c2c1c1ccccc1n2C	-2%	i	2%	i	13	1
COc1cc(/C=C2\SC(=Nc3ccc(O)cc3)NC2=O)cc(OC)c1OC	3.3µM*	i	?	4.6µM*	-9	-4
C/C(=N\NC(=S)NCc1ccccc1)c1ccc(C(C)(C)C)cc1	4%	18µM*	?	i	-5	-1
Cc1ccc(NC(=O)c2ccc3c(c2)nnn3C)cc1	-6%	i	11%	i	1	-7
Clc1ccc(OCc2nn3c(-c4ccncc4)nnc3s2)cc1	-7%	10µM*	12%	i	-8	-5
COc1ccc(C)cc1NS(=O)(=O)c1c(C(=O)N2CCCCCC2)c(C)n(C)c1C	nt	i	nt	i	nt	nt
COC(=O)c1c(NC(=O)C2COc3ccccc3O2)sc2c1CCN(Cc1ccccc1)C2 (configuration not stated)	9%	i	24%	i	3	-92*
COc1ccc(C(=O)NCCn2cc(SCC(=O)NCCc3ccc(OC)c(OC)c3)c3ccccc32)cc1	nt	i	nt	i	nt	nt
C/C(=N\NC(=O)c1n[nH]c2c1CCC2)c1cccs1	?	i	-5%	i	1	-118*
Cc1cnc(NC(=O)c2cc(S(=O)(=O)N(C)C)ccc2N2CCCC2)s1	?	?	6.5µM*	21µM*	7	22
NS(=O)(=O)c1cc(-c2nn[nH]n2)c(NCc2cccs2)cc1Cl	3%	nt	1%	nt	nt	nt
OC(CCN1CCCCC1)(c1ccccc1)c1ccccc1	-10%	i	2%	i	50	-8
CC(S(=O)(=O)c1ccccc1)S(=O)(=O)c1ccccc1	nt	i	nt	i	1	3
CCN(CC)C(c1ccc(C)cc1)c1nnnn1C1CCCCC1 (configuration not stated)	9%	13µM*	?	?	53	-7
SMILES	SW480 rerep	KB-V1 MDR tox	MCF10A rereplic	KB-3-1 tox	KCNH2 WT inh	KCNH2 3.1 block
CCOc1cccc2sc(N(CCCN(C)C)C(=O)c3ccc(S(=O)(=O)N4CCc5ccccc5C4)cc3)nc12	?	i	?	i	8	-17
O=C(N/N=C\c1ccc(-c2ccc([N+](=O)[O-])cc2)o1)C1COc2ccccc2O1 (configuration not stated)	8%	?	21µM*	i	30	-20
O=C(NC1CCCCC1)c1ccc2ccccc2c1	nt	i	nt	i	6	-1
CC1(C)Cc2c(sc(/N=C/N3CCCC3)c2C#N)C(C)(C)N1	-8%	?	1%	i	2	24
COc1ccc2c(c1OC)OCC2C (configuration not stated)	8%	15µM*	?	?	-1	nt
CCn1c2c(c(=N)c3c1CCC3)CCC2	-3%	i	6%	i	0	-88*
C[C@H]1C=C(C(=O)NCc2nc3ccccc3[nH]2)O[C@@H](OCCCCO)C1	0%	i	4%	i	23	0
CC(C)c1cc(C(=O)N/N=C/c2ccco2)n[nH]1	-7%	i	7%	i	-3	-8
O=S(=O)(O)c1nc2ccccc2[nH]1	-14%	i	?	i	nt	-22
CC(=Nc1ccccc1)C1=C(O)C(Cc2cccc(F)c2)NC1=O (configuration not stated)	nt	1.2µM*	nt	?	3	1
COc1ccc(-c2[nH]c3ccccc3c2SCCNC(=O)c2cc(OC)c(OC)c(OC)c2)cc1	nt	?	nt	i	nt	nt
COC(=O)CCCNC(=O)c1ccc(S(=O)(=O)NCc2ccco2)cc1	-7%	i	1%	i	-3	21
Cc1cc(=O)[nH]c(N/N=C/c2ccc(OC(=O)c3ccco3)cc2)n1	2%	i	2%	i	-15	-5
